The entries come from a sample that favours hits as a whole.
MARV entry inh = inhibitors of Marburg virus binding or cell entry | Potency, µM (titrated, usually from 37.8 µM), without a hit: top-dose activity change, negative = inhibition, usual class: inhibitors | Marburg virus pseudotyped entry inhibition, cell reporter | AID 540276 | actives 1.8% (n = 300,000); calls by dose curve; tested in HEK293 cells; note: potency is the fitted concentration of half-maximal effect; % is set by controls: 0 for no effect and ±100 for the full control effect
CHX counter = affects cycloheximide protein synthesis inhibition readout, counter-screen | cell reporter, cycloheximide protein synthesis inhibition counterscreen | actives 12% (n = 300,000) | AID 2314 | max response, %; in the data active = max response mostly above about 13%, no sharp cut-off; inactive = mostly below about 14%; note: read at 38.3 µM for the half of the compounds with a filed dose; 0% is about no effect
VACV mCherry inh = inhibitors of vaccinia virus infection (mCherry reporter signal). actives 0.63% (n = 310,000). Potency, µM (series often up to 36.5 µM), inactives show at the highest dose activity change, negative = inhibition, most hits filed as inhibitors. AID 720579. Vaccinia virus mCherry reporter infection, fluorescence; calls by dose curve; tested in A549 cells; note: potency is the fitted concentration of half-maximal effect; % is set by controls: 0 for no effect and ±100 for the full control effect; nearly all actives have a fitted effect of over 35% in size
LASV entry inh = blocks Lassa virus binding to or entry into cells; AID 540256; Lassa virus pseudotype entry inhibition, cell reporter; actives 1.2% (n = 300,000); Potency, µM (top dose mostly 37.9 µM), for the others: at the highest dose activity change, negative = inhibition, most hits filed as inhibitors; calls by dose curve; tested in HEK293 cells; note: potency is the fitted concentration of half-maximal effect; % is set by controls: 0 for no effect and ±100 for the full control effect; nearly all actives have a fitted effect of over 50% in size
VACV Venus inh = vaccinia inhibition (Venus reporter); Vaccinia virus Venus reporter expression, fluorescence; Potency, µM (top dose mostly 36.5 µM), inactives show top-dose activity change, negative = inhibition, most hits filed as inhibitors; actives 0.46% (n = 330,000); calls by dose curve; tested in A549 cells; note: potency is the fitted concentration of half-maximal effect; % is set by controls: 0 for no effect and ±100 for the full control effect; nearly all actives have a fitted effect of over 30% in size
Shiga toxin inh = inhibitors of Shiga toxin in Vero cells | Vero cells, Shiga toxin protein synthesis inhibition reporter | inhibition, % at 38.7 µM | actives 9.2% (n = 290,000) | AID 2315; in the data active = inhibition mostly above about 28%, no sharp cut-off; inactive = mostly below about 43%; note: 0% is about no effect
The depositor's hits bear a star; i = inactive; ? = inconclusive; . = no result given; + = active, no number; ! = not confirmed by another sample; [ ] = dose if it differs, or a comment.

SMILES | MARV entry inh | CHX counter | VACV mCherry inh | LASV entry inh | VACV Venus inh | Shiga toxin inh
COc1cccc(OCc2cc(C(=O)N3CCN(c4ccccc4O)CC3)no2)c1 | 4%[46.1 µM] | 50* | ? | ? | -2% | 107*
O=C(O)C1CC2CCC1CC2 (stereo not given) | ? | . | -8% | 15% | 3% | .
CCCNC(=O)N1C2=NC(C(=O)OC)=C(C(=O)OC)[C@@H]3Nc4ccccc4[C@]23C[C@H]1C(=O)OC | 3%[14.2 µM] | . | . | ? | . | .
CCc1ccc(-c2cn3c(n2)sc2cc(C(=O)NC4CCCCCC4)ccc23)cc1 | . | . | -16% | -1%[46.1 µM] | -15% | .
Cc1noc(C(=O)Nc2cccc(Cl)c2)c1Cl | . | 33* | . | . | . | 60*
O=C(c1cnn(-c2nccc(-c3ccco3)n2)c1C1CC1)N1CCCCC1c1cccnc1 (stereo not given) | . | . | 0% | . | 2% | .
Cc1nc(-c2ccc(NC(=O)CC(C)C)cc2)cs1 | -10% | 38* | i | ? | -14% | +
Cc1ccc(Nc2ncnc(N)n2)cc1 | 23%[46.1 µM] | 36* | i | 11%[46.1 µM] | -16% | 50*
COc1cc(/C=N/NC(=O)c2cc(-c3ccccc3Cl)nc3ccccc23)cc(OC)c1O | -5%[46.1 µM] | . | -14%[7.34 µM] | ? | 1%[7.34 µM] | .
COc1ccccc1Nc1nn2c(=O)c3ccc(C(=O)NC4CCC(C)CC4)cc3nc2s1 (stereo not given) | . | . | -4% | 20%[46.1 µM] | -5% | .
CC(C)c1ccc(C2NC(=O)c3n[nH]c(-c4cccs4)c32)cc1 (stereo not given) | -10%[46.1 µM] | . | -19% | -18%[46.1 µM] | -14% | .
O=C(NCc1ccccc1)C(=O)Nc1cccc(C(=O)O)c1 | . | 61* | i[7.34 µM] | . | 0%[7.34 µM] | 158*
Cc1ccc(-c2cc(C(=O)NCCc3ccc(S(N)(=O)=O)cc3)c3ccccc3n2)cc1 | . | 17* | . | . | . | 41
O=S(=O)(c1ccccc1)N(C[C@@H](O)CN1CCCCC1)c1ccccc1 | -10%[46.1 µM] | . | . | . | . | .
COc1ccc(NC(=O)c2ccc(NC(=O)c3cccs3)cc2)cc1 | ? | 9 | -13% | ? | -19% | 1
COCC(C)n1c(SCC(=O)NNC(=O)c2ccccc2)nc2ccccc2c1=O (stereo not given) | -6% | 7 | -13% | -3% | -13% | 3
Nc1ccc(-c2nc3ccc(N)cc3s2)cc1 | 11µM* | 14* | -12% | ? | -9% | 30
Cc1cc(C)c2c(N)c(C(=O)NNC(=O)c3ccccc3)sc2n1 | 4%[46.1 µM] | 45* | i | 12%[46.1 µM] | -12% | 93*
COc1ccccc1-c1nc(-c2cccc(C)c2)no1 | ? | 46* | . | ? | -23% | 122*
O=c1c2[nH]c3cccc(Cl)c3c2ncn1CCN1CCCCC1 | -9% | -1 | . | 3% | 4% | -6
CN(Cc1ccccc1)C(=O)C1CCCN1S(=O)(=O)c1ccc2c(c1)n(C)c(=O)c(=O)n2C (stereo not given) | 15%[46.1 µM] | -4 | -2% | 26% | 0% | -5
COc1ccc2cc(N3CCCC3=O)ccc2c1 | -3% | . | -23% | 3% | -4% | .
CCOC(=O)C1=C(COC(=O)/C=C/c2ccccc2)NC(=O)NC1C (stereo not given) | ? | . | -13% | 7% | -14% | .
CC/C(=N\Nc1ccccc1)c1c(O)n(-c2ccccc2)c(=O)[nH]c1=O | -19% | 5 | -12% | 10µM* | -23% | 13
CC(C)(C)c1ccc(COC(=O)Nc2ccc(F)cc2)cc1 | ? | 19* | -22% | 13% | -13% | 35*
SMILES | MARV entry inh | CHX counter | VACV mCherry inh | LASV entry inh | VACV Venus inh | Shiga toxin inh
CCN(CC)C(=S)SCC(=O)c1ccc(F)cc1 | ? | 40* | -28% | -15% | -12% | 60*
Cc1ccccc1C(=O)Nc1ccc(S(=O)(=O)N2CCCC2)cc1 | ? | 8 | -10% | 2% | -19% | 4
COCc1ccc(C(=O)N2CCOc3c(cc(-c4cc(C)c5cccc(OC)c5n4)cc3OC)C2)o1 | . | . | -16% | . | -8% | .
FC(F)(F)c1cccc(NC(=S)NCc2ccccn2)c1 | -16% | 0 | -13% | 1% | 6% | -3
C=CCN1C(=O)[C@@]2(CC(C)=C[C@@H](COc3ccccc3)O2)c2ccccc21 | 2%[14.2 µM] | . | . | . | . | .
CCN(CC)CC(=O)Nc1sc2c(c1C(=O)c1ccccc1OC)CCC2 | ? | -1 | -19% | 11µM* | -30% | -7
CCOc1ccc(C(=O)c2oc3ccccc3c2NC(=O)c2cc(-c3ccccc3)on2)cc1 | -2%[46.1 µM] | . | -5% | -14%[46.1 µM] | 3% | .

Screening results (PubChem)
